Active and inactive are the calls of the source.

One assay has as its target Albumin (Bos taurus) (UniProt P02769). The assay can be described thus: compounds binding labelled BSA control protein – biochemical, small-molecule microarray, Alexa647 label, 635/667 nm fluorescence, artefact control for SMM control protein annotation, profiling panel (AID 1118).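 Note: score merges 667 nm emission intensity and signal-to-noise per printed compound spot.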 The conditions noted are these: BSA-A647 binding, fluorescence 635 nm, higher = more signal.

The nature of assay [1]: probe aXIP binding to arrayed compounds – biochemical, NeuroSMM set, 635/667 nm fluorescence, primary screen (AID 1119).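 Note: probe is the protein aXip251-270 applied at 1 µg/mL to compound-printed slides; binding of probe to printed compounds measured as 667 nm fluorescence plus signal to noise.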 The conditions noted are these: small-molecule microarray, higher = more signal, called active from +8 up or from −8 down.
Assay [2] in a line: probe aNOTCH3 binding on compound microarray – biochemical, small-molecule microarray, 635/667 nm fluorescence, primary screen (AID 1120).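 Note: probe is a biotin-tagged antibody raised against NOTCH3 rather than NOTCH3 protein; score merges spot fluorescence near 667 nm with spot signal to noise.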 The conditions noted are these: higher = more signal.
The nature of assay [3]: probe aNOTCH2 binding on compound microarray – biochemical, small-molecule microarray, 635/667 nm fluorescence, primary screen (AID 1121).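 Note: score merges feature fluorescence read at 667 nm with its signal to noise.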 The conditions noted are these: higher = more signal.
The target of assay [4] is Carbonic anhydrase 2 (Homo sapiens) (UniProt P00918). The assay can be described thus: compounds binding carbonic anhydrase 2 – biochemical, small-molecule microarray, Alexa647-labelled CAII, profiling panel (AID 1122). Conditions: CAII-A647 binding fluorescence, higher = more signal.
A short description of assay [5]: COS7 lysate on small-molecule microarray, probe aHis, 635 nm (AID 1123).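 Note: z-score combines 667nm fluorescence intensity with signal-to-noise per printed compound spot.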 The conditions noted are these: COS7 cell lysate, fluorescence, higher = more signal.
Assay [6] is described as follows: probe aLAP1 signal on lysate-treated microarray – cell lysate, small-molecule microarray, COS7 lysate, primary screen (AID 1124).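 Note: lysate comes from COS7 cells expressing LAP1 and is applied at 0.3 µg/mL; score merges spot fluorescence near 667 nm with signal-to-noise over triplicate slides.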 Conditions: probe aLAP1, fluorescence, higher = more signal.
A further assay relates to Sam68 (KHDRBS1). The assay can be described thus: compounds binding KHDRBS1 protein – biochemical, small-molecule microarray, 635 nm fluorescence, primary screen (AID 1125).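 Note: score merges 667 nm channel intensity with signal to noise over triplicate slides.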 Conditions: higher = more signal.
Assay [7] deals with Chordin-like protein 2 (CHRDL2). The assay can be described thus: compounds binding chordin-like 2 – biochemical, small-molecule microarray, 635 nm fluorescence, primary screen (AID 1126).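 Note: printed compound slides probed with Chrdl2 protein at 4 µg/mL for 1 h at 4 C; score merges 667 nm emission intensity with signal to noise over three replicate slides.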 Conditions: fluorescence 635 nm, higher = more signal.
Assay [8] deals with Concanavalin-A (Canavalia ensiformis) (UniProt P02866). The assay can be described thus: compounds binding concanavalin A lectin – biochemical, small-molecule microarray, Alexa647 label, 635 nm, artefact control for SMM control protein annotation, primary screen (AID 1127).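 Note: z combines 667 nm emission intensity with signal-to-noise across three replicate slides.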 The conditions noted are these: ConA-A647 binding fluorescence, higher = more signal.
The nature of assay [9]: compounds binding Alexa647 anti-His antibody – biochemical, small-molecule microarray, 635 nm fluorescence, artefact control for SMM control protein annotation, primary screen (AID 1128).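 Note: score merges feature fluorescence with signal-to-noise for each printed compound spot.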 Conditions: higher = more signal.
Assay [10] has as its system Human papillomavirus type 1a E7 protein (residues 1-88). The assay can be described thus: HPV1a E7 small-molecule binders, primary screen, biochemical, small-molecule microarray, residues 1-88, 635 nm (AID 1129). The conditions noted are these: small-molecule microarray binding, fluorescence 635 nm; higher = more signal.
The target in assay [11] is Focal adhesion kinase 1 (Homo sapiens) (UniProt Q05397). The assay can be described thus: PTK2 protein binding on printed compound slides – biochemical, small-molecule microarray, 635/667 nm fluorescence, BSA, DTT, primary screen (AID 1130).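 Note: composite of spot emission at 667 nm and signal to noise over triplicate slides.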 Conditions: 635 nm fluorescence, higher = more signal.
In assay [12] the test system is Fibrinogen (Alexa647-labelled). The assay can be described thus: Alexa647-fibrinogen binding to printed small molecules – biochemical, small-molecule microarray, 635/667 nm fluorescence, artefact control for SMM control-protein annotation, profiling panel (AID 1131).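 Note: z-score merges 667 nm fluorescence with per-spot signal-to-noise over triplicate slides.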 Conditions: fibrinogen-A647 binding fluorescence, higher = more signal.
The target of assay [13] is Follistatin (Homo sapiens) (UniProt P19883). The assay can be described thus: FST protein binding to printed compounds – biochemical, small-molecule microarray, 635/667 nm fluorescence, primary screen (AID 1132). The conditions noted are these: 635 nm fluorescence, higher = more signal.
Assay [14] deals with Fibroblast growth factor 2 (Homo sapiens) (UniProt P09038). The assay can be described thus: basic fibroblast growth factor binding to printed compounds – biochemical, small-molecule microarray, 635/667 nm fluorescence, primary screen (AID 1133). The conditions noted are these: FGF2, fluorescence 635/667, higher = more signal.
Assay [15] can be described thus: JC-1 mitochondrial potential readout, lung cancer cells – cell-based, A549, JC-1 fluorescence, basal, 24 h, 100 nL, profiling panel (AID 1138).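 Note: A549 lung adenocarcinoma cells under basal conditions with no added stimulus; test concentration not given here.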 The conditions noted are these: higher = more signal.
For a further assay, the system named is Lefty1. The assay can be described thus: Lefty1 protein binding to printed compounds – biochemical, small-molecule microarray, 635/667 nm fluorescence, primary screen (AID 1139). The conditions noted are these: fluorescence 635/667, higher = more signal.
For assay [16], the system named is wheat germ agglutinin (Triticum aestivum), Alexa647-labelled. The assay can be described thus: Alexa647-WGA lectin binding to printed small molecules – biochemical, small-molecule microarray, 635/667 nm fluorescence, artefact control for SMM control-protein annotation, profiling panel (AID 1140).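 Note: score merges 667 nm feature emission with signal to noise over triplicate slides.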 The conditions noted are these: WGA-A647 binding, 635 nm fluorescence, higher = more signal.

Assay [17] concerns the target Luciferin 4-monooxygenase (Photinus pyralis) (UniProt P08659). The assay can be described thus: inhibition of purified Photinus pyralis luciferase – biochemical, luminescence, purified enzyme, 2006 set, primary screen (AID 1141).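 Note: cell-free assay with purified firefly luciferase at 100 ng per well in PBS; test concentration not given here.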 The conditions noted are these: purified firefly luciferase, SteadyGlo luminescence, 30 min; higher = more signal, called active from +8 up or from −8 down.

Focal adhesion kinase 1 (Homo sapiens), sequence (Q05397 whole entry, looked up): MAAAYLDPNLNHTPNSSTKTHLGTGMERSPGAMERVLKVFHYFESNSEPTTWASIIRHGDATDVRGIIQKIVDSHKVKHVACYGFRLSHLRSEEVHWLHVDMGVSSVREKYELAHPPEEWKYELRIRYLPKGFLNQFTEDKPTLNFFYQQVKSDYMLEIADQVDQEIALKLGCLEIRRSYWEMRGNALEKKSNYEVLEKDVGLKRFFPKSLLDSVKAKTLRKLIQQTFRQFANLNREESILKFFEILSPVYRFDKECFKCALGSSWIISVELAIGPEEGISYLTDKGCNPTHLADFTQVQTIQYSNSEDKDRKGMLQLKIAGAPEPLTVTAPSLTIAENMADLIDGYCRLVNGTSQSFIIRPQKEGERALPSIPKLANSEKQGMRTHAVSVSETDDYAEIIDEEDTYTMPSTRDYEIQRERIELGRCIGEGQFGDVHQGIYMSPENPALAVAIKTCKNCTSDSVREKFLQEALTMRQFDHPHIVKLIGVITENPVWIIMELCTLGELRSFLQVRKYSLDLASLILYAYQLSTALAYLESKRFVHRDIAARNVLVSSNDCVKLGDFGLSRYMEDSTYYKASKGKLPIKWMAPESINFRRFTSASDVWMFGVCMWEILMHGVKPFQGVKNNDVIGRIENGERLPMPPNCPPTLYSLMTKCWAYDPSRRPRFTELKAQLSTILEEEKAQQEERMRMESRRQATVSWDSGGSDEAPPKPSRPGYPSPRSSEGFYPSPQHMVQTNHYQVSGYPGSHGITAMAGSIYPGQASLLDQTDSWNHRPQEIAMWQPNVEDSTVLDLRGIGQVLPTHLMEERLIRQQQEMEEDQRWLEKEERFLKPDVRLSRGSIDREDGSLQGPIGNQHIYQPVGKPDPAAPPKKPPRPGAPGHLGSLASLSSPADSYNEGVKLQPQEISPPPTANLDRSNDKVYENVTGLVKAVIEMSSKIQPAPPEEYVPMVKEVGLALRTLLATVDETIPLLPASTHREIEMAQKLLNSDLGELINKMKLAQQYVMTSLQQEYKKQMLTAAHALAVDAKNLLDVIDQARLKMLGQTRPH
Concanavalin-A (Canavalia ensiformis), sequence (P02866 whole entry, looked up): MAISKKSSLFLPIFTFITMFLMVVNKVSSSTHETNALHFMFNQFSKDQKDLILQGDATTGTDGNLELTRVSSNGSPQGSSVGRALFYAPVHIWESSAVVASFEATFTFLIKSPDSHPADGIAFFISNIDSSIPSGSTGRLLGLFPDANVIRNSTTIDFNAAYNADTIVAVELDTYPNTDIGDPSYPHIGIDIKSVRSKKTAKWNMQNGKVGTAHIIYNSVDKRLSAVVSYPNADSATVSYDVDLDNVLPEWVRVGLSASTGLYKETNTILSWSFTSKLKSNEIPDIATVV
Albumin (Bos taurus), sequence (P02769 whole entry, looked up): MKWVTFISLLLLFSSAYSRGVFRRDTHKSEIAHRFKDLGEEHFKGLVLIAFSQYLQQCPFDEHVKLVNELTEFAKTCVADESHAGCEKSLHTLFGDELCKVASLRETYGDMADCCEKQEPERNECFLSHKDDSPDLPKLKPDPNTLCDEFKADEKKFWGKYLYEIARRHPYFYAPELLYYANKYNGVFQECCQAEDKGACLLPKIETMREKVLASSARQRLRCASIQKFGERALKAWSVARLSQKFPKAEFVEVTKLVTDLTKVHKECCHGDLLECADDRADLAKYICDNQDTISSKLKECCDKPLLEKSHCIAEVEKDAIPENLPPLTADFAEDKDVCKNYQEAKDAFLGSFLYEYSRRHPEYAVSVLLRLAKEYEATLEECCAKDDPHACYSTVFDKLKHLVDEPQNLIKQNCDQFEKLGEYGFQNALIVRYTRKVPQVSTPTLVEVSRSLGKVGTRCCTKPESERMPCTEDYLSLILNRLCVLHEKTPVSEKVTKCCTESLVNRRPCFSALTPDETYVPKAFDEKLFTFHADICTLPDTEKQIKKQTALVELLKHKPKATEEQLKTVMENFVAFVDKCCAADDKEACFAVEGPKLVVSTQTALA
Fibroblast growth factor 2 (Homo sapiens), sequence (P09038 whole entry, looked up): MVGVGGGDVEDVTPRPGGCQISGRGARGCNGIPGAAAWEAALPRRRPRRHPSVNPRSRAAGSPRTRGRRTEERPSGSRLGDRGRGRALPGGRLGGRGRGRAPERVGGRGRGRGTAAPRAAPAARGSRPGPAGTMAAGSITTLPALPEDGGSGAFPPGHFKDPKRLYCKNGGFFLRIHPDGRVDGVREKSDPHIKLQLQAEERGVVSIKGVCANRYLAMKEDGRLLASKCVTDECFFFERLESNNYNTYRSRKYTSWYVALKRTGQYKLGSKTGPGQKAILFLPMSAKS
Luciferin 4-monooxygenase (Photinus pyralis), sequence (P08659 whole entry, looked up): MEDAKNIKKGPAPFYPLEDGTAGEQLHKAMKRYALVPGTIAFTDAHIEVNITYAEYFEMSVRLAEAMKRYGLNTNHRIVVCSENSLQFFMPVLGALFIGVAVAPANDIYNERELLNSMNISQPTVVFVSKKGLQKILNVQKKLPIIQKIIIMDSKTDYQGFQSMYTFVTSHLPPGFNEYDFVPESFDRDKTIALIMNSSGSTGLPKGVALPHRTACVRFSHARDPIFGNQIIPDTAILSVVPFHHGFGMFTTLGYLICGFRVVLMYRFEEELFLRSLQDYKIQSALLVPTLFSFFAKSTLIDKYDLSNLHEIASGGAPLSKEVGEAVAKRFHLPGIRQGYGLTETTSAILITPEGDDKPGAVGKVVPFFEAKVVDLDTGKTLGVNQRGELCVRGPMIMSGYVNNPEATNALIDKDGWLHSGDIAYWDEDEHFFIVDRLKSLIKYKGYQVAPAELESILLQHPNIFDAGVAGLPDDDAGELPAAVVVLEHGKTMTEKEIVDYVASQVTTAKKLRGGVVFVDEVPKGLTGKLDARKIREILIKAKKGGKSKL
Follistatin (Homo sapiens), sequence (P19883 whole entry, looked up): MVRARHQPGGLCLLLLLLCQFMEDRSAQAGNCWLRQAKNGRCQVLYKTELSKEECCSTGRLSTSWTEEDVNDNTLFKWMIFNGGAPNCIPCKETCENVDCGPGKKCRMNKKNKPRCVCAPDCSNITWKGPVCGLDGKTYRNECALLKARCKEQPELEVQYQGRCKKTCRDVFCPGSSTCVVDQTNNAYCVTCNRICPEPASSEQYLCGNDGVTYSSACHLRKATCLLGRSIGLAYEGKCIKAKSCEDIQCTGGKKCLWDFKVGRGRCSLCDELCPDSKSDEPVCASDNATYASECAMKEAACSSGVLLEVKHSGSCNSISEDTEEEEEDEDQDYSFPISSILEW

Take `CC(C)[C@H]1NC(=O)[C@@]23C(=O)N[C@@H](Cc4ccccc4)C2[C@H](C)[C@@]2(C)O[C@H]2C3/C=C/C/C=C\CNC(=O)[C@H](Cc2ccccc2)NC1=O` (stereo not given in full): the composite z-score was 0.347 in the assay with Albumin (Bos taurus); 0.204 in assay [2]; -0.19 in assay [3]; 0.318 in [4]; 0.836 in assay [5]; 0.582 in assay [6]. For the same molecule, the composite z-score in the assay with Sam68 (KHDRBS1) came out at 1.29; in assay [7], 0.908; in [8] it was 0.273; in assay [9], 0.591; in assay [10], 0.973; in assay [11], 0.117. Also, the composite z-score worked out at 0.982 in assay [12]; 1.31 in assay [13]; 1.42 in [14]; 1.57 with Lefty1; 0.489 in assay [16]. For the same molecule, the composite Z-score in assay [1] is 0.167 (inactive). For the same molecule, the z-score is -0.182 in [15] and -0.894 (inactive) in assay [17].

For `Cc1ccc(F)cc1S(=O)(=O)N[C@@H]1CCN(Cc2cccc3[nH]ccc23)C1`, the composite z-score is -0.864 in the assay with Albumin (Bos taurus); 0.0749 in assay [2]; -0.154 in [3]; 0.708 in [4]; -0.339 in assay [5]; 0.136 in assay [6]. The composite z-score in the assay on Sam68 (KHDRBS1) is 0.289; in assay [7], 1.23; in assay [8], 0.249; in assay [9], 0.134; in [10] it was 0.179; in assay [11], -0.271. The composite z-score in assay [12] was -0.383; in [13], 1.26; in [14], 0.932; with Lefty1, 0.69; in assay [16], -0.227. Also, the composite Z-score in [1] was -1.15 (inactive). The z-score was 0.443 in [15] and -0.0287 (inactive) in [17].

On to `C=C(C(=O)CC[C@H](OC(=O)c1ccccc1-c1ccccc1C(=O)O)c1ccccc1OCCO)C(C)C`, for which the composite z-score with Albumin (Bos taurus) was 0.0198; in assay [2] it was -0.0035; in assay [3], -0.176; in assay [4], 0.52; in assay [5], 0.559; in assay [6], -0.0566. Further, the composite z-score is 0.974 in the assay on Sam68 (KHDRBS1); 0.0958 in [7]; -0.138 in assay [8]; -0.0781 in [9]; 0.909 in assay [10]; 0.0778 in [11]. Moreover, the composite z-score in assay [12] is -0.115; in assay [13], 0.991; in assay [14], 1.24; in the assay on Lefty1 it was 1.01; in assay [16], 0.423. The composite Z-score in assay [1] is 0.292 (inactive). In addition, the z-score in [15] is 0.743; in assay [17] it was -1.29 (inactive).

Regarding `O=C(O)[C@H]1C[C@H]2C(=O)N[C@@H](Cc3ccccc3)C(=O)N2[C@H]1c1cccc(OCCO)c1`, the composite z-score was -1.09 with Albumin (Bos taurus); 0.182 in assay [2]; -0.0609 in [3]; 0.634 in assay [4]; 0.26 in assay [5]; -0.0699 in assay [6]. For the same molecule, the composite z-score in the assay on Sam68 (KHDRBS1) is 1.05; in assay [7], 1.01; in assay [8], 0.95; in [9], 1.7; in assay [10] it was -0.0006; in assay [11], -0.167. For the same molecule, the composite z-score turned out to be 0.472 in assay [12]; 1.43 in assay [13]; 1.44 in assay [14]; 1.33 with Lefty1; 0.568 in assay [16]. In addition, the composite Z-score in assay [1] was 0.309 (inactive). Further, the z-score is 0.706 in [15] and -0.832 (inactive) in assay [17].

Regarding `COC(=O)C(CC#Cc1ccc2c(c1)[C@]1(C(=O)N2)[C@H](C(=O)Nc2nc3ccccc3s2)[C@H]2C(=O)O[C@H](c3ccccc3)[C@H](c3ccccc3)N2[C@@H]1c1ccc(OCCO)cc1)C(=O)OC`, the composite z-score is 0.942 in the assay with Albumin (Bos taurus); 0.178 in [2]; -0.0209 in assay [3]; 0.553 in assay [4]; 2.29 in assay [5]; 1.04 in assay [6]. Also, the composite z-score in the assay on Sam68 (KHDRBS1) turned out to be 1.3; in assay [7], 0.517; in assay [8], 1.12; in [9], 1.94; in [10] it was 1.1; in [11] it was 0.539. Also, the composite z-score came out at 0.978 in assay [12]; 1.45 in assay [13]; 1.39 in [14]; 1.27 with Lefty1; 1.07 in assay [16]. Besides, the composite Z-score in assay [1] was 0.0898 (inactive). The values for the z-score in assay [15] and in assay [17] were -1.94 and -4.66 (inactive), respectively.

`CC(C)OC(=O)CC(=O)CC(O)c1ccc([N+](=O)[O-])cc1` (stereo not given): the composite z-score with Albumin (Bos taurus) was 0.169; in assay [2], -0.0413; in assay [3] it was 0.0215; in assay [4] it was 0.152; in [5], 0.666; in assay [6], 0.447. The composite z-score was 0.543 with Sam68 (KHDRBS1); -1.23 in assay [7]; -0.122 in [8]; 0.42 in [9]; 0.304 in assay [10]; -0.0134 in [11]. In addition, the composite z-score in [12] was -0.434; in assay [13], -0.134; in [14], -0.404; in the assay with Lefty1 it was -0.006; in assay [16], 0.518. Moreover, the composite Z-score in assay [1] was -0.314 (inactive). The z-score in assay [15] was 0.276; in assay [17] it was 0.419 (inactive).

For the origin of these results see PubChem BioAssay.
